# Lassa entry inh: inhibitors of Lassa virus binding or cell entry; 1.2% of 300,000 active; AID 540256; Potency, µM (top dose mostly 37.9 µM), inactives show top-dose activity change, negative = inhibition, hits mostly inhibitors; Lassa virus pseudotype entry inhibition, cell reporter; calls by dose curve; tested in HEK293 cells; also: nearly all actives have a fitted effect of over 50% in size
# VACV mCherry inh: inhibitors of vaccinia virus infection (mCherry reporter signal); 0.63% of 310,000 active; AID 720579; Potency, µM (highest dose often 36.5 µM), without a hit: top-dose activity change, negative = inhibition, most hits filed as inhibitors; Vaccinia virus mCherry reporter infection, fluorescence; calls by dose curve; tested in A549 cells; also: nearly all actives have a fitted effect of over 35% in size
# Sm TGR inh: S. mansoni TGR enzyme inhibition | AID 485364 | purified TGR, DTNB reduction, TNB absorbance 405 nm | Q962Y6 | 3% of 360,000 active | Potency, µM (doses to about 114 µM), for the others: at the top dose activity change, negative = inhibition, most hits filed as inhibitors; active = well fitted inhibition curve with a large enough effect; inconclusive = small, poorly fitted or top-dose-only effect; inactive = no such curve, though single readings can be large or run the other way; also: nearly all actives have a fitted effect of over 60% in size
#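 TGR 20 nM + NADPH 100 uM (dispensed conc.), cpd preinc 15 min RT; start with NADPH (500 uM addition) then DTNB (15 mM addition). Kinetic TNB absorbance, 405 nm filter. Four-parameter Hill fit across titration.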
# Marburg entry inh: blocks Marburg virus binding to or entry into cells | Marburg virus pseudotyped entry inhibition, cell reporter | Potency, µM (titrated, usually from 37.8 µM), for the others: at the top dose activity change, negative = inhibition, usual class: inhibitors | 1.8% of 300,000 active | AID 540276; calls by dose curve; tested in HEK293 cells
# VACV Venus inh: inhibitors of vaccinia virus (Venus reporter) | AID 720580 | Potency, µM (top dose mostly 36.5 µM), without a hit: at the top dose activity change, negative = inhibition, most hits filed as inhibitors | Vaccinia virus Venus reporter expression, fluorescence | 0.46% of 330,000 active; calls by dose curve; tested in A549 cells; also: nearly all actives have a fitted effect of over 30% in size
# FMDV inh: antivirals against foot and mouth disease virus; FMDV antiviral cell-based qHTS; Potency, µM (doses to about 57.9 µM), for inactives: at the highest dose activity change, negative = inhibition, usual class: inhibitors; 1.2% of 410,000 active; AID 1159524; calls by dose curve; tested in HEK293T cells; also: read-out not given here; nearly all actives have a fitted effect of over 45% in size
# Numbers without * were called inactive; i = inactive; ? = inconclusive; nt = no result shown; [ ] = another dose, or the depositor's remark. Rows were chosen to be rich in hits. Some 5.4% of all compounds tested hit in one or more screens of this group. % is scaled to controls: 0 for no effect and ±100 for the full control effect; potency is read from the fitted curve at half-maximal effect.
SMILES,Lassa entry inh,VACV mCherry inh,Sm TGR inh,Marburg entry inh,VACV Venus inh,FMDV inh
O=S(=O)(c1ccc(F)cc1)N(CCO)CC(O)Cn1c2ccccc2c2ccccc21 (configuration not stated),-25.7%[14.3 µM],-11.1%,0.0%,-26.7%,-25.5%,-23.1%
Cc1oc2ccc(O)c(CN3CCN(Cc4ccccc4)CC3)c2c1C(=O)Nc1cccc(Cl)c1C,14.5%[46.1 µM],?,10.1%,6.2%[46.1 µM],-22.4%,?
CN(C)C(=O)N1CCN(S(=O)(=O)c2ccc3ccccc3c2)CC1,?,-10.3%,7.8%,0.3%[46.1 µM],-12.7%,-14.1%
CC(=O)N1N=C(c2cccs2)CC1c1cccs1 (configuration not stated),0.0%[46.1 µM],i,-7.8%[57.1 µM],4.0%,-13.9%,-10.3%
CC=COC(=O)N[C@@H](c1ccccc1)[C@]1(C(C)=O)CCOC1=O,nt,nt,nt,6.8%[14.2 µM],nt,nt
COc1ccccc1OCc1cc(C(=O)N(C)CCC2CCOCC2)no1,nt,-12.1%,nt,nt,-16.2%,60.3%
CCCC[C@H](CCC(=O)Nc1ccc(C(=O)OCC)cc1)C(=O)O,nt,nt,nt,2.5%,nt,nt
O=C(NCCc1ccccc1Cl)C1CCN(c2nc3ccccc3nc2C(F)(F)F)CC1,7.0%[46.1 µM],-9.1%,3.0%,nt,-10.3%,-7.8%
CCc1cc2c(=O)c(-c3nc4ccccc4n3C)c(COCC(=O)O)oc2cc1O,27.0%,i,11.8%,-7.6%,4.1%,nt
CC(=O)OC[C@H]1O[C@H](C#Cc2ccccc2)C=C[C@H]1OC(C)=O,nt,nt,nt,21.0%[14.2 µM],nt,nt
CCc1nc(SCC(=O)N2c3ccccc3CC2C)c2c(C)c(C)sc2n1 (configuration not stated),1.46µM*,?,1.7%,0.92µM*,32.6%,nt
CCC(C)(C)n1nnnc1C(c1ccccc1)N1CCN(Cc2ccccc2)CC1 (configuration not stated),1.5%[46.1 µM],i,0.0%,1.5%[46.1 µM],-1.3%,-10.7%
COc1cccc(NC(=O)CN(C)C(=O)c2ccccc2-c2nc3ccccc3s2)c1,-19.4%,-27.0%,1.7%,7.08µM*,-18.9%,-12.7%
CCOc1ccc(C(=O)CC(Sc2ccc(C)cc2)C(=O)O)cc1 (configuration not stated),-2.9%,-20.4%,3.16µM*,?,-16.9%,-11.1%
COc1ccc(S(=O)(=O)Cc2ccc(C(=O)NCCCN3CCc4ccccc4C3)o2)cc1,nt,-10.7%,44.7µM*,-1.3%,-2.0%,-9.3%
O=C1C=C(c2ccccc2)C[C@H](c2cccs2)[C@H]1n1nnc([N+](=O)[O-])n1,?,14.1µM*,-13.0%,2µM*,?,-15.6%
CC(C)(C)NC(=O)C[C@H]1C[C@H](C(=O)N2CCOCC2)[C@@]2(CCC3CCCC3)c3[nH]c4cc(-c5ccco5)ccc4c3CCN2C1=O,nt,?,nt,nt,10µM*,-22.3%
CC(=O)CSc1ccc(-c2nc3cc(C)c(C)cc3[nH]2)cn1,?,-25.9%,-11.6%,?,-13.1%,8.91µM*
COC(=O)C1=C(C)N(Cc2ccccc2)C(=NCCc2ccc(O)cc2)NC1c1ccc(Br)cc1 (configuration not stated),nt,nt,nt,1.8%[14.2 µM],nt,nt
O=C(NNC(=S)NC(=O)c1ccco1)c1ccc(F)cc1,nt,nt,2.7%,nt,nt,-2.8%
Cc1ccc(S(=O)(=O)N(CC(=O)N/N=C/c2ccco2)c2cc(Cl)cc(Cl)c2)cc1,?,?,0.1%,15.8µM*,-26.2%,1.9%
CCC(c1ccc(O)c(O)c1)C(CC)c1ccc(O)c(O)c1 (configuration not stated),?,3.16µM*,nt,?,-14.8%,-18.3%
CCNC(=O)c1cc(NC(=O)COC)cc2nc(-c3ccncc3)n(C)c12,nt,-13.3%,nt,nt,-9.1%,-13.8%
Cc1cc(Cl)ccc1N=c1ssnc1Cl,-22.6%,-29.6%[1.46 µM],?,-8.4%,?,?
CC1CCN(C(=O)CN2C(=O)c3ccccc3S2(=O)=O)CC1,7.94µM*,-10.6%,-19.8%,?,-10.5%,49.3%
SMILES,Lassa entry inh,VACV mCherry inh,Sm TGR inh,Marburg entry inh,VACV Venus inh,FMDV inh
CSc1cccc(NC(=O)Cn2c3ncccc3c(=O)n2-c2ccc(C)cc2)c1,-11.3%[46.1 µM],-7.0%,-2.2%,nt,-11.2%,-5.6%
Cc1ccccc1N=Nc1c(O)[nH]c2ccccc12,12.6%,-7.9%,nt,?,-2.9%,71.8%
C=CCN1C(=O)NC(=O)/C(=C/c2cc3c4c(c2)CCCN4CCC3)C1=O,12.3%[46.1 µM],-5.9%,8.91µM*,-30.0%,0.5%,0.3%
Fc1ccc(-c2nnc(NC3=NCCCCC3)o2)cc1,1µM*,nt,-32.7%,?,-26.1%,10µM*
CCc1ccc(-c2nc(CS(=O)CC(=O)O)c(C)o2)cc1 (configuration not stated),nt,-6.2%,0.355µM*,nt,-13.9%,-3.6%
CC1CN(CCS(=O)(=O)c2cc(Cl)ccc2Cl)CC(C)O1 (configuration not stated),-24.3%,11.2µM*,-33.1%,1.5%,?,21.5%
COc1ccc(-c2cc3nc(C)c(CCC(=O)NC(C)c4ccccc4)c(C)n3n2)c(OC)c1 (configuration not stated),-4.4%[46.1 µM],-4.2%,-10.5%,?,0.5%,-10.4%
COc1ccc(C(=O)COC(=O)CCN2C(=O)C3C4C=CC(C5CC45)C3C2=O)cc1 (configuration not stated),?,-12.1%,25.1µM*,8.4%,2.7%,-7.4%
COc1cc(C=C2C(=O)NC(=O)NC2=O)ccc1OCc1ccc([N+](=O)[O-])cc1,3.0%,-8.5%,25.1µM*,54.7%[46.1 µM],-1.0%,69.5%
Cc1nc2ccccc2c(=O)n1/N=C/c1ccco1,nt,nt,-13.8%,nt,nt,13.1%
O=C(Cc1ccc2c(c1)OCCO2)N/N=C/c1ccco1,nt,nt,-12.0%,nt,nt,23.4%
Cn1nnnc1SCC(=O)Nc1ccc(Br)cc1Cl,2.2%,nt,28.2µM*,6.4%[46.1 µM],-13.2%,8.5%
O=C(CSc1cn(CC(=O)N2CCCC2)c2ccccc12)Nc1ccc(Cl)cc1,6.2%[46.1 µM],-16.2%,-25.6%,nt,-21.4%,?
COc1ccc(C(=O)CSc2nnc(-c3ccccn3)n2Cc2ccco2)cc1,11.6%,nt,50.1µM*,27.5%,nt,-2.7%
COc1ccc(-c2cc3ccc(O)c(CN4CCC(C)CC4)c3oc2=O)cc1,?,-16.6%[7.34 µM],-4.5%,nt,-8.5%[7.34 µM],-6.9%
CC1CC(C)CN(S(=O)(=O)c2ccc(C(=O)Nc3nnc(-c4cccs4)o3)cc2)C1 (configuration not stated),?,-29.6%,-5.9%,7.94µM*,-22.7%,-21.7%
Cc1ccc(NC(=O)CN(C)C(=O)Cc2ccc(Cl)c(Cl)c2)cc1,5.0%[46.1 µM],-8.0%,5.5%,0.4%[46.1 µM],-19.0%,-1.3%
CC(=O)c1ccc(NC(=O)c2nc(-c3ccccc3)n(-c3ccccc3Cl)n2)cc1,-2.2%[46.1 µM],-21.2%,4.7%,-25.7%[46.1 µM],-6.3%,-22.8%
CN(C)c1ccc(/C=C/c2cc3ccccc3cn2)cc1,nt,-28.2%,nt,nt,-29.0%,nt
Cc1cc2oc(=O)c(CC(=O)NCCc3ccccc3F)c(C)c2c2occ(C(C)(C)C)c12,10.3%[46.1 µM],-10.4%,5.0%,9.2%[46.1 µM],1.4%,-4.9%
COc1ccccc1CNC(=O)c1ccc2c(c1)sc1nc(-c3ccc(F)cc3)cn12,11.6%[46.1 µM],-15.4%,28.6%,nt,-13.7%,-18.4%
Cc1cccc(OCC(=O)N/N=C/C=C/c2ccco2)c1,6.6%,-18.6%,39.8µM*,-24.1%,-1.5%,-3.0%
Cc1cc(O)cc2c1C(=O)/C(=C/c1ccco1)O2,17.0%[46.1 µM],i,31.6µM*,?,2.0%,19.5%
CCCCc1c(-c2ccccc2OC)ncn1CCc1ccc(OC)cc1,nt,-22.9%,nt,nt,-14.2%,22.4µM*

# Assay outcomes as filed in PubChem BioAssay.
